PubChem BioAssay AID1159580 (chemical genetic matrix, 2015)
Several values for one entry are separate records, joined by “and”; a condition that tells them apart may be missing. Equal entries are not always repeated. The whole screen tested about 5,500 compounds, of which about 2,000 (36%) were called active. Inconclusive results (about 18%) are left out. Cut-off read from the data, not from the text of the source: active = normalized growth mostly below about 0.91 (no sharp cut-off); inconclusive = no clear call, values can overlap the other calls; inactive = mostly above about 0.92. The list shows a part of the results.

Assay: chemical genetic growth profiling, strain panel (AID 1159580);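 note: tested at 20 µM; growth read once vehicle control cultures reached saturation at 30 °C; 1 = growth at the plate median or of vehicle wells; lower values mean less growth of the strain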
Conditions: S. cerevisiae deletion strains, growth OD

Measured: normalized growth

NC(=O)N/N=C\c1ccc([N+](=O)[O-])o1
inactive: locus YAL021C, strain ccr4, active compounds read low 0.987 | locus YAL026C, strain drs2, active compounds read low 0.988 | locus YAL030W, strain snc1, active compounds read low 1 | locus YBL061C, strain skt5, active compounds read low 0.997 | locus YBR009C, strain hhf1, active compounds read low 0.978 | locus YBR021W, strain FUR4, active compounds read low 1.02 | locus YBR023C, strain chs3, active compounds read low 0.996 | locus YBR171W, strain sec66, active compounds read low 1.01 | locus YBR229C, strain ROT2, active compounds read low 0.997 | locus YBR231C, strain swc5, active compounds read low 0.993 | locus YBR279W, strain paf1, active compounds read low 0.995 | locus YCL011C, strain gbp2, active compounds read low 0.986 | locus YCL016C, strain dcc1, active compounds read low 0.992 | locus YCL029C, strain bik1, active compounds read low 0.99 | locus YCL061C, strain MRC1, active compounds read low 1.01 | locus YCL069W, strain vba3, active compounds read low 1 | locus YCR088W, strain abp1, active compounds read low 0.972 | locus YDL005C, strain med2, active compounds read low 0.989 | locus YDL035C, strain GPR1, active compounds read low 1.01 | locus YDL040C, strain nat1, active compounds read low 0.995 | locus YDL074C, strain BRE1, active compounds read low 1.08 | locus YDL101C, strain DUN1, active compounds read low 0.993 | locus YDL134C, strain PPH21, active compounds read low 1 | locus YDL185W, strain tfp1, active compounds read low 0.963 | locus YDL192W, strain arf1, active compounds read low 0.99 | locus YDR001C, strain nth1, active compounds read low 0.991 | locus YDR069C, strain doa4, active compounds read low 0.975 | locus YDR101C, strain arx1, active compounds read low 0.977 | locus YDR137W, strain rgp1, active compounds read low 1.04 | locus YDR159W, strain sac3, active compounds read low 0.993 | locus YDR162C, strain NBP2, active compounds read low 1.01 | locus YDR195W, strain ref2 0.967 | locus YDR297W, strain sur2, active compounds read low 0.991 | locus YDR318W, strain mcm21, active compounds read low 0.983 | locus YDR334W, strain swr1, active compounds read low 0.992 | locus YDR335W, strain msn5, active compounds read low 0.999 | locus YDR388W, active compounds read low 0.984 | locus YDR392W, strain spt3, active compounds read low 0.925 | locus YDR502C, strain sam2, active compounds read low 0.978 | locus YEL003W, strain gim4, active compounds read low 1 | locus YEL037C, strain rad23, active compounds read low 1 | locus YEL061C, strain CIN8 (second series), active compounds read low 1 | locus YEL061C, strain CIN8, active compounds read low 1.02 | locus YER015W, strain faa2, active compounds read low 0.962 | locus YER016W, strain bim1, active compounds read low 0.968 | locus YER110C, active compounds read low 0.966 | locus YER111C, strain swi4, active compounds read low 1.01 | locus YER155C, strain BEM2 (second series), active compounds read low 0.962 | locus YER155C, strain BEM2, active compounds read low 0.994 | locus YER167W, strain BCK2, active compounds read low 1 | locus YFR010W, strain ubp6, active compounds read low 0.985 | locus YGL078C, strain dbp3, active compounds read low 0.995 | locus YGL086W, strain mad1, active compounds read low 0.971 | locus YGL167C, strain pmr1, active compounds read low 0.994 | locus YGL173C, strain kem1, active compounds read low 1.01 | locus YGL227W, strain vid30, active compounds read low 1.01 | locus YGL240W, strain doc1, active compounds read low 0.952 | locus YGL248W, strain PDE1, active compounds read low 0.999 | locus YGL253W, strain hxk2, active compounds read low 1.01 | locus YGR135W, strain pre9, active compounds read low 0.989 | locus YGR229C, strain SMI1, active compounds read low 1.07 | locus YGR252W, strain gcn5, active compounds read low 0.951 | locus YHR013C, strain ard1, active compounds read low 1.01 | locus YHR027C, strain rpn1, active compounds read low 0.988 | locus YHR030C, strain SLT2, active compounds read low 0.992 and 0.97 | locus YHR079C, strain IRE1 (second series), active compounds read low 0.978 | locus YHR079C, strain IRE1, active compounds read low 0.96 | locus YHR094C, strain hxt1, active compounds read low 0.982 | locus YHR129C, strain ARP1, active compounds read low 0.999 | locus YHR142W, strain chs7, active compounds read low 1.02 | locus YHR200W, strain rpn10, active compounds read low 0.989 | locus YIL066C, strain RNR3, active compounds read low 1.01 | locus YIL073C, strain SPO22, active compounds read low 0.975 | locus YIL125W, strain kgd1, active compounds read low 0.983 | locus YIR030C, strain dcg1, active compounds read low 0.989 | locus YJL092W, strain hpr5, active compounds read low 0.997 | locus YJL095W, strain BCK1 (second series), active compounds read low 0.992 | locus YJL095W, strain BCK1, active compounds read low 0.985 and 0.968 | locus YJL115W, strain asf1, active compounds read low 1.02 | locus YJL129C, strain trk1, active compounds read low 1.05 | locus YJL134W, strain LCB3, active compounds read low 1 | locus YJL154C, strain vps35, active compounds read low 0.992 | locus YJL164C, strain tpk1, active compounds read low 0.966 | locus YJL166W, strain qcr8, active compounds read low 0.984 | locus YJL168C, strain set2, active compounds read low 0.979 | locus YJL187C, strain SWE1 (second series), active compounds read low 0.998 | locus YJL187C, strain SWE1, active compounds read low 0.996 | locus YJR043C, strain POL32, active compounds read low 0.977
